Experiment [1] relates to JAK1(JH2domain-pseudokinase). The settings on record: concentration: 1 μM, replicates: in singlicate; n = 1.
Experiment [2] concerns JAK2(JH1domain-catalytic). The settings on record: concentration: 1 μM, replicates: in singlicate; n = 1.
Experiment [3] has as its system JAK3(JH1domain-catalytic). The settings on record: concentration: 1 μM, replicates: in singlicate; n = 1.
For experiment [4], the system named is T1, JNK1.
T1 construct: gene MAPK8
The settings on record: concentration: 1 μM, replicates: in singlicate; n = 1.

In experiment [5] the test system is T2, JNK2.
T2 construct: gene MAPK9
The settings on record: concentration: 1 μM, replicates: in singlicate; n = 1.

Experiment [6] relates to T3, JNK3.
T3 construct: gene MAPK10
The settings on record: concentration: 1 μM, replicates: in singlicate; n = 1.

For experiment [7], the system named is KIT-autoinhibited. The note with it: concentration: 1 μM, replicates: in singlicate; n = 1.
Experiment [8] relates to KIT. The settings on record: concentration: 1 μM, replicates: in singlicate; n = 1.
In experiment [9] the test system is LATS1. The settings on record: concentration: 1 μM, replicates: in singlicate; n = 1.
Experiment [10] concerns LATS2. The settings on record: concentration: 1 μM, replicates: in singlicate; n = 1.
In experiment [11] the test system is LCK. The note with it: concentration: 1 μM, replicates: in singlicate; n = 1.
Experiment [12] relates to LIMK1. The settings on record: concentration: 1 μM, replicates: in singlicate; n = 1.
In experiment [13] the test system is LIMK2. The settings on record: concentration: 1 μM, replicates: in singlicate; n = 1.
Experiment [14] deals with T4, LKB1.
T4 construct: gene STK11
The note with it: concentration: 1 μM, replicates: in singlicate; n = 1.

For experiment [15], the system named is T5, LOK.
T5 construct: gene STK10
The settings on record: concentration: 1 μM, replicates: in singlicate; n = 1.

Experiment [16] deals with LRRK2. The settings on record: n = 1.
For experiment [17], the system named is LTK. The note with it: concentration: 1 μM, replicates: in singlicate; n = 1.
For experiment [18], the system named is LYN. The note with it: concentration: 1 μM, replicates: in singlicate; n = 1.
Experiment [19] concerns T6, LZK.
T6 construct: gene MAP3K13
The settings on record: concentration: 1 μM, replicates: in singlicate; n = 1.

In experiment [20] the test system is MAK. The note with it: concentration: 1 μM, replicates: in singlicate; n = 1.
Setting [21] is: concentration: 1 μM, replicates: in singlicate.

Structures are written as SMILES. Read-outs that look alike come from different tables or passages of the source.
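Further: KINOMEscan kinase panel screen.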

For the molecule `O=C(O)C(F)(F)F.O=c1[nH]ccc2nc(N[C@@H]3CCNC3)nc(Nc3ccc4c(c3)S(=O)(=O)CC4)c12` [GSK2181306], the “%Inh” value in experiment [1] turned out to be 98%; in experiment [2], 98.4%; in [3], 100%; in experiment [4], 83%; in experiment [5], 54%; in experiment [6] it was 78%. Also, the “%Inh” value is reported as 0% in experiment [7]; 73% in [8]; 51% in [9]; 80% in experiment [10]; 40% in experiment [11]; 0% in experiment [12]. Moreover, the “%Inh” value was 0% in [13]; 2% in [14]; 97.2% in experiment [15]; 94.5% in experiment [16] (setting [21]); 29% in [17]; 7% in experiment [18]. Further, the figures for the “%Inh” value in experiment [19] and in experiment [20] were 6% and 93.5%, respectively.

As to `Cc1ccc(NC(=O)c2ccc(Cl)c(Cl)c2)cc1-c1ccc(C(=O)Nc2ccncc2)cc1` [GSK1398460], the “%Inh” value in experiment [1] is 0%; in [2] it was 0%; in experiment [3], 0%; in experiment [4], 11%; in experiment [5], 4%; in [6], 0%. In addition, the “%Inh” value in experiment [7] turned out to be 9%; in experiment [8], 100%; in experiment [9], 0%; in experiment [10], 3%; in experiment [11] it was 91.9%; in [12] it was 19%. Further, the “%Inh” value amounted to 0% in [13]; 0% in [14]; 0% in experiment [15]; 0% in experiment [16] (setting [21]); 11% in [17]; 83% in experiment [18]. The “%Inh” value in [19] is on record as 0%; in experiment [20], 100%.

`COc1cccc(NC(=O)NCCNc2ccnc(Nc3ccc(F)cc3)n2)c1` [GSK1379879]: the “%Inh” value in experiment [1] amounted to 0%; in experiment [2], 22%; in experiment [3], 0%; in experiment [4], 25%; in experiment [5] it was 17%; in experiment [6] it was 13%. In addition, the “%Inh” value in experiment [7] was determined as 0%; in [8], 46%; in experiment [9] it was 0%; in [10], 0%; in [11], 6%; in experiment [12], 0%. Besides, the “%Inh” value in experiment [13] was found to be 18%; in experiment [14], 6%; in experiment [15] it was 0%; in experiment [16] (setting [21]), 0%; in experiment [17], 0%; in [18], 0%. Moreover, the “%Inh” value in experiment [19] came out at 11%; in experiment [20] it was 56%.

Regarding `CC(=O)Nc1cn2nc(Oc3cccc(NC(=O)c4cccc(C(F)(F)F)c4)c3)ccc2n1`, the “%Inh” value in experiment [1] was 5%; in [2], 0%; in [3], 0%; in experiment [4] it was 26%; in [5], 0%; in [6], 0%. Further, the “%Inh” value is on record as 87% in experiment [7]; 100% in [8]; 5% in [9]; 0% in [10]; 99.5% in experiment [11]; 0% in experiment [12]. Moreover, the “%Inh” value in experiment [13] was determined as 14%; in experiment [14], 0%; in experiment [15], 90.1%; in experiment [16] (setting [21]), 8%; in [17], 0%; in [18], 97.9%. Further, the “%Inh” value in [19] and in experiment [20] was 0% in each case.

Take `CN(C)c1ncnc2nc[nH]c12` [SKF-31736]: the “%Inh” value in [1] came out at 34%; in experiment [2], 0%; in [3], 30%; in experiment [4], 23%; in experiment [5], 0%; in experiment [6], 0%. Further, the “%Inh” value is 19% in experiment [7]; 0% in experiment [8]; 0% in experiment [9]; 0% in experiment [10]; 0% in [11]; 0% in experiment [12]. In addition, the “%Inh” value turned out to be 0% in experiment [13]; 0% in experiment [14]; 2% in [15]; 0% in [16] (1 µM); 0% in experiment [17]; 0% in experiment [18]. Besides, the entries for the “%Inh” value in experiment [19] and in experiment [20] were 8% and 0%, respectively.

The values are drawn from article PMC5540273 (PLoS ONE, 2017).
